Out of some 96,000 compounds screened, about 20,000 (21%) were called active. These entries were drawn from the full list. Unmarked numbers belong to inactive results.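 Rule for the calls: active = CYP2C19 inhibition above a set limit at 5 µM in the primary screen (cut at about 50% in these data); inactive = the rest.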

The target of the assay is Cytochrome P450 2C19 (Homo sapiens) (UniProt P33261). Nature of the assay: blockers of cytochrome P450 2C19 activity – biochemical, luminescence, ADME assay, primary screen (AID 778).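 Note: plate controls were negative control wells for no effect and 2.5 mM tranylcypromine positive control for full effect.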 To be noted: CYP2C19 Supersomes, luciferin-H EGE luminescence, 30 min; at 5 µM; stronger effect = higher value.
Sequence of Cytochrome P450 2C19 (Homo sapiens) (P33261 whole entry, looked up): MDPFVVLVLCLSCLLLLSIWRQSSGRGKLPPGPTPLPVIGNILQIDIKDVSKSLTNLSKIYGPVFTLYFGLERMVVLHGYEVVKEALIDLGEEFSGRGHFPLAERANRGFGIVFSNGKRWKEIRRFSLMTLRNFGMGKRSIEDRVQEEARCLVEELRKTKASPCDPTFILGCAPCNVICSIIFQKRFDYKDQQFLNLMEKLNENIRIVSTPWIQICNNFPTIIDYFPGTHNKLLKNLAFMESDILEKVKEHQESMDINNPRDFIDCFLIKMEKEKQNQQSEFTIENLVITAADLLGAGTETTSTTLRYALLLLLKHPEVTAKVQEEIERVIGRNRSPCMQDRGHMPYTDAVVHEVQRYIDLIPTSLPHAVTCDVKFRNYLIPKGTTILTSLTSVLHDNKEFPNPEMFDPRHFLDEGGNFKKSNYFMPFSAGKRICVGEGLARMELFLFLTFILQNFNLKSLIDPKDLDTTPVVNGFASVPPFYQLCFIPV
Regarding `O=c1c2[nH]c3ccc(Cl)cc3c2ncn1Cc1ccccn1`, the inhibition was 10.9%.

Consider `CCCC(=O)C1CCN(Cc2ccccc2)CC1`, for which the inhibition is 30.5%.

For the compound `Cc1ccc(OC(=O)c2ccccc2C(=O)OCC(F)(F)C(F)F)cc1`, the inhibition is 88.6% (active).

For the compound `O=C(O)C1CCCN1S(=O)(=O)c1ccc2c(c1)CCC2` (stereo not drawn), the inhibition was -10.4%.

As for `CCOC(=O)NNC(=O)c1ccc(Cl)cc1`, the inhibition was 6.6%.

For `CCOC(=O)c1nc(Nc2ccc(C(=O)OC)cc2)c2ccccc2n1`, the inhibition was 49.1%.

Consider `COc1ccc(-c2nnc(SC(=O)N3c4ccccc4Sc4ccccc43)o2)cc1`, for which the inhibition was 11.9%.

As for `C=C(C)CSc1nc(N)c2c3c(sc2n1)CCC3`, the inhibition was 60.4% (active).

Consider `CCOc1ccc(S(=O)(=O)N(CC(=O)O)c2ccccc2)cc1`, for which the inhibition is 2.3%.

With `CSCC[C@H](NC(=O)NCc1cccs1)C(=O)O`, the inhibition is -4.9%.

As for `O=C(CSc1nnnn1-c1ccc2c(c1)CCC2)Nc1ccc2c(c1)OCCO2`, the inhibition is -2.7%.

With `COc1ccc(OC(C)C(=O)Nc2cccnc2)cc1` (stereo not drawn), the inhibition is 7.1%.

Regarding `CC(CO)N1CCS(=O)(=O)CC1` (stereo not drawn), the inhibition was -1.3%.

Turning to `CCC(c1nnnn1Cc1ccco1)N(CCc1ccccc1)Cc1cc2ccc(OC)cc2[nH]c1=O` (stereo not drawn), the inhibition is 92.2% (active).

As to `CCCOc1ccccc1-c1nc(SCCC(=O)O)n[nH]1`, the inhibition is -4.6%.

`C/C(=N\NS(=O)(=O)c1ccc(Br)cc1)c1cccs1`: the inhibition is 69.6% (active).

Take `CCOC(=O)C1Cn2c(nc3c(c2=O)C(C)(CC)Cc2ccccc2-3)S1` (stereo not drawn): the inhibition was 97.8% (active).

On to `Cc1ccc(C(=O)N2CCCCCC2)cc1Br`, for which the inhibition is 26.6%.

Turning to `O=C(CSCc1ccc([N+](=O)[O-])cc1)NCCSCc1ccccc1`, the inhibition is 21.3%.

Take `CC(Sc1sc(=S)sc1SC(C)C(=O)O)C(=O)O` (stereo not drawn): the inhibition was -1.4%.

As for `N=c1c2c3c(sc2ncn1CCCN1CCOCC1)CCCCC3`, the inhibition was 7.8%.

Consider `CCOc1ccc(CN(Cc2ccco2)S(=O)(=O)c2ccc(-n3cnnn3)c(OC)c2)cc1`, for which the inhibition was 57.7% (active).

Consider `COc1ccccc1CNC(=O)C1CCN(S(C)(=O)=O)CC1`, for which the inhibition is 2.2%.

In the case of `CCOC(=O)N1CCC(NC(=O)Cn2cc3c(n2)CCCCC3)CC1`, the inhibition is 1.5%.

`O=C1COc2ccc(NC(=O)N3CCN(c4ccc(F)cc4)CC3)cc2N1`: the inhibition was 8%.

With `O=C1CC(N2CCN(C(c3ccccc3)c3ccccc3)CC2)C(=O)N1` (stereo not drawn), the inhibition was 8.8%.

On to `CC(C)OCCCNC(=O)C1CC(=O)N(C2CCCCCCC2)C1` (stereo not drawn), for which the inhibition was -8.7%.

In the case of `CCn1c(=N)c(C(=O)NCCCOC)cc2c(=O)n3cccc(C)c3nc21`, the inhibition was -9.8%.

In the case of `O=C(Nc1ccc(S(=O)(=O)N2CCCCC2)cc1)c1cnccn1`, the inhibition was 9.9%.

Regarding `COc1cccc(N2CCN(C3CC(=O)N(c4ccc(Cl)cc4)C3=O)CC2)c1` (stereo not drawn), the inhibition is -17.1%.

As to `O=[N+]([O-])c1ccccc1NCc1ccc(Cl)cc1`, the inhibition was 21%.

On to `N#Cc1ccc(CSc2nnc(-c3ccccn3)n2-c2ccc(Cl)cc2)cc1`, for which the inhibition was 18.3%.

On to `COc1ccc(C(c2nnnn2Cc2cccs2)N2CCN(c3ccccc3)CC2)cc1OC` (stereo not drawn), for which the inhibition is 69.8% (active).

With `O=C(Cn1nc(Cc2cccnc2)c2ccccc2c1=O)NCC1COc2ccccc2O1` (stereo not drawn), the inhibition is 36.1%.

With `Cc1ccc(-c2ccc(=O)n(CC(=O)NCCCN3CCCCC3)n2)cc1`, the inhibition is 6.9%.

On to `CCOc1cccc(SCc2noc(C(=O)NC(C)C)c2C(=O)O)c1`, for which the inhibition was 8.8%.

With `CCOC(=O)CSc1nc2sc3c(c2c(=O)[nH]1)CC(C)(C)OC3`, the inhibition is 67.6% (active).

`COC(=O)CNS(=O)(=O)c1ccc(OC)cc1`: the inhibition is 10.3%.

In the case of `COc1cc(OC)c(NC(=O)c2ccc(Br)o2)cc1Cl`, the inhibition is 79.4% (active).

With `CCOc1ccc(N=C2SC(C(=O)O)CC(=O)N2C)cc1` (stereo not drawn), the inhibition was 1.7%.

Turning to `COCc1[nH][nH]c(=O)c1C=Nc1ccc(F)cc1F`, the inhibition was -10.3%.

As to `Cc1oc(-c2ccccc2Cl)[n+]([O-])c1C`, the inhibition was 8.4%.

For the compound `COc1ccc(C)cc1NC(=O)CSc1nc(SC)ns1`, the inhibition was 35.5%.

With `COc1cccc(N=c2oc3c(C)ncc(CO)c3cc2C(N)=O)c1`, the inhibition was 21.1%.

For the compound `CN(C)CCCNC(=O)c1ccc2[nH]c3ccccc3c2c1`, the inhibition is 10.5%.

With `CCOc1ccc(CNC(=O)C2CCC(=O)N2C2CCCC2)cc1OC` (stereo not drawn), the inhibition is -0.1%.

For the compound `COc1cc(/C=N/NC(=O)Nc2ccccc2)ccc1OCCOc1ccccc1C`, the inhibition was 4.8%.

In the case of `CCN(CC)C(=O)C1CCC(C)(C(=O)O)C1(C)C` (stereo not drawn), the inhibition was -4.4%.

On to `CCOC(=O)c1c(C)nc(-c2ccccc2)nc1NC(=O)C(C)C`, for which the inhibition is 37.3%.

With `O=C(CCN1c2ccccc2Sc2ccccc21)Nc1ccccc1`, the inhibition was 80.2% (active).

Regarding `Cc1ccc2cccc(O)c2[n+]1[O-]`, the inhibition was 1.9%.

Regarding `CCN1C(=O)/C(=C2\SC(N3CCCCC3)=NC2=O)c2ccccc21`, the inhibition is 19.9%.

Take `CN(C(=O)C1CCOC1)c1nnc(-c2cccnc2)s1` (stereo not drawn): the inhibition was 5.3%.

Regarding `COc1ccc2[nH]cc(/C=C(/C#N)S(=O)(=O)c3ccccc3)c2c1`, the inhibition was 99.8% (active).

In the case of `CCc1cccc(C)c1NC(=O)CSc1nnc(-c2ccco2)n1N`, the inhibition was 76% (active).

For the compound `CCOC(=O)c1sc(/N=C/Nc2nc(C)c(C(=O)OCC)s2)nc1C`, the inhibition is 7.2%.

On to `CC(=O)c1c(N)n(C)c(=O)n(C)c1=O`, for which the inhibition is 0.9%.

Take `COc1ccc(OCC(=O)N2CCN(C(=O)COc3ccccc3)CC2)cc1`: the inhibition is 19.3%.

`CCn1nnc(NC(=O)c2c(OC)cccc2OC)n1`: the inhibition was -17.4%.

Consider `Cc1n[nH]c(=O)n1-c1ccc(Oc2ccccc2)cc1`, for which the inhibition is 18.5%.

In the case of `Cc1ccc2nc(-c3ccc(SCC(=O)Nc4cc(C)on4)nc3)[nH]c2c1`, the inhibition was -9.6%.

As to `CC1(C)NC(=O)N(CCOc2cccc(Oc3ccccc3)c2)C1=O`, the inhibition is 42.5%.

Take `CCOC(=O)C1C(=O)OC2(CCCC2)C1C(=O)OCC` (stereo not drawn): the inhibition is 23.9%.

In the case of `COc1ccc(N(C(=O)c2cccnc2)S(=O)(=O)c2ccc3c(c2)n(C)c(=O)n3C)cc1`, the inhibition is 57.8% (active).

As for `O=C(CNCCO)NC12CC3CC(CC(C3)C1)C2`, the inhibition is 0.8%.

Consider `CCOc1ccccc1C1C(C(=O)OC)=CN(C)C=C1C(=O)OC`, for which the inhibition was 33.6%.

As for `CCOc1cc(/C=N/O)cc(Br)c1OC`, the inhibition is 45.6%.

For `CC1CCC(NS(=O)(=O)c2ccc3c(c2)n(C)c(=O)c(=O)n3C)CC1` (stereo not drawn), the inhibition was 8.2%.

In the case of `COC(=O)c1cn(-c2ccccc2)nc1-c1cccnc1`, the inhibition was 30.5%.

For `Cn1c(=O)c2c(nc(N3CCCCCC3)n2CC(=O)c2ccc(Br)cc2)n(C)c1=O`, the inhibition is 0.8%.

For the compound `COc1ccc(CN2C(=O)CN=C2Nc2ccc(C)cc2C)cc1`, the inhibition was 82.7% (active).

For the compound `COC(=O)c1cc(C(=O)OC)cc(N2C(=O)CC(N3CCN(c4ccccc4)CC3)C2=O)c1` (stereo not drawn), the inhibition was 12.1%.

For `C=CCNc1nnc(C)c2ccccc12`, the inhibition is -10.2%.

Regarding `CCC(=O)OCc1c(C(F)(F)F)nn(C)c1Oc1cccc(C(F)(F)F)c1`, the inhibition was 57.7% (active).

As to `CCOC(=O)c1c(C)[nH]c(C)c1C(=O)CSc1nc(N)cc(N)n1`, the inhibition was 17.6%.

For `O=C(c1ccc(Cl)cc1)c1ccc(OCC(O)CN2CCCCC2)cc1` (stereo not drawn), the inhibition is 8.8%.

In the case of `CC(C)Oc1ccc(C2NC(=O)NC2=O)cc1` (stereo not drawn), the inhibition was -16.7%.

Consider `CS(=O)(=O)c1sc2nc(-c3ccccc3)cc(-c3ccccc3)c2c1N`, for which the inhibition is -2.6%.

For the compound `CCOC(=O)c1ccc(NC(=O)CS(=O)(=O)c2cn(CC)c3ccccc23)cc1`, the inhibition is 20.6%.

`Cc1nn(C)c(C)c1S(=O)(=O)N1CCc2ccccc21`: the inhibition was 43.3%.

For the compound `Cc1nc(NC(=O)CCC(=O)O)sc1C(=O)N(C)C`, the inhibition was -12.7%.

Regarding `CCOc1cc2c(cc1OCC)C(C(=O)O)C(c1ccc(OC)c(O)c1)N(C)C2=O` (stereo not drawn), the inhibition was -11.4%.

`COc1ccc(-n2c(C)cc(C(=O)CSc3nnc(-c4cccs4)o3)c2C)cc1`: the inhibition was 83.2% (active).

Regarding `Cc1ccc(S(=O)(=O)N(C)CC(=O)N2CCc3ccccc32)cc1`, the inhibition was 9.1%.

For `CCOC(=O)c1sc(=S)n2c1[nH]c(=O)c1ccc(C(=O)OC)cc12`, the inhibition was -1.3%.

With `CCOC(=O)CSc1nnc(CNC(=O)c2cccs2)n1-c1cc(OC)ccc1OC`, the inhibition is 58.2% (active).

Regarding `COCCOC(=O)c1sc(=S)n(CCOC)c1N`, the inhibition was 47.6%.

With `CC(=O)N1C(=O)C2(Nc3ccccc3N2)c2ccccc21`, the inhibition was -7.6%.

In the case of `CCC(C)(C)n1nnnc1C(c1ccccc1OC)N1CCSCC1` (stereo not drawn), the inhibition is 11.4%.

For `Cc1ccc(-n2c(=O)cc(N3CCN(Cc4ccccc4)CC3)[nH]c2=O)cc1`, the inhibition is 1.5%.

`CS(=O)(=O)N1CCN(c2cccc(Cl)n2)CC1`: the inhibition is 46.3%.

With `COc1ccc2[nH]c3ccc(OC)cc3c2c1`, the inhibition is 29.9%.

As for `C=CCSc1nc2ccccc2[nH]1`, the inhibition was 66% (active).

As to `Cc1sc2c(c1C)c(=O)n(-c1ccccc1)c1nncn21`, the inhibition is -7.8%.

With `O=C(NCCN1CCN(Cc2ccccc2)CC1)c1cc2c(=O)[nH]c3ccccc3c2s1`, the inhibition is -2.7%.

Consider `COCCNCCOCCOc1cccc(OC)c1`, for which the inhibition was 10.2%.

`OC(C#CCN1CCOCC1)(c1ccccc1)C1CCCCC1` (stereo not drawn): the inhibition was 36.7%.

For `CC(C)c1cc(C(N)=O)c(NC(=O)c2cccc(COc3ccc(Br)cc3)c2)s1`, the inhibition is 5.8%.

The record behind these values is PubChem BioAssay AID778 (Sanford-Burnham Center for Chemical Genomics, 2007).
